For 40 compounds, growth results are on record in PubChem BioAssay (NCI).

The structures appear in SMILES notation. This is part of a sample that, as a whole, favours compounds with a hit. Of some 83,000 tested, about 20% had one in any assay.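 Single-concentration screen, 48 h exposure, 96-well plates. Endpoint: percent growth. Below 10 = active.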 Values without a mark were called inactive. Calls of active or inactive are those of the source.

This assay concerns OVCAR-5 ovarian. Briefly: NCI-60 one-dose screen, 48 h (100 = growth as untreated, 0 = no growth, -100 = all killed). The settings on record: 10 µM unless noted. As for the experimental part: Growth inhibition of the OVCAR-5 human tumor cell line is measured as a screen for anti-cancer activity. Cells are grown in 96 well plates and exposed to the test compound for 48 hours. Compounds are tested at a single concentration, which is 10^-5 M for most compounds. The reported endpoint is percent growth (GI% or GIPRCNT), where numbers from 0 - 100% represent growth inhibition, and numbers from -100% - 0 represent cell death. For example, a value of 40 represents 60% growth inhibition. A value of 0 means no net growth occurred over the course of the experiment. A value of -40 indicates 40% of cells at the beginning of the experiment died by the end of the experiment. A value of -100 means all cells are dead at the end of the experiment.
NCI-60 Human Tumor Cell Lines Screen was performed using the standard one-dose NCI protocol, which is described in more detail at https://dtp.cancer.gov/discovery_development/nci-60/default.htm.
Compounds with GIPRCNT values below 10 were considered active. Activity score was based on GIPRCNT using the following formula: […]
Score is 0 for GIPRCNT values of 100 or above, 50 for GIPRCNT values of 0, and 100 for GIPRCNT values of -100.
Take `COc1ccc(Cc2cnc(NC(=O)c3sc4ccccc4c3Cl)s2)cc1`: the growth is 48.4%.

Regarding `O=C1C(Cl)=C(NCCN2CCOCC2)C(=O)c2ncccc21`, the growth was -22.8% (active).

Consider `COc1cccc(/C=C/C(=O)c2cc3c(N)c(C(=O)Nc4cccc(Cl)c4C)sc3nc2C)c1`, for which the growth was 7.92% (active).

In the case of `C/C(=N\O)C(=O)NCCCCCC(=O)Nc1ccccc1`, the growth was 106%.

As for `CNC(=O)c1cc(Oc2ccc3nc(NC(=O)Nc4ccc(Cl)c(Cl)c4)sc3c2)ccn1`, the growth is 85.6%.

Consider `Cc1cccc(-n2c(C)nc3ccc(N4CCCNC4=O)cc3c2=O)c1`, for which the growth is 112%.

On to `O=C(O)c1cccc(N/C=C/C(=O)c2cc3cc(Br)ccc3oc2=O)c1`, for which the growth is 98.8%.

`CC(C)C[C@@H](C(=O)N[C@H](C(=O)OC1CCCC1)c1ccccc1)[C@H](O)C(=O)NO`: the growth is 59.8%.

For the compound `N=C(N)c1ccc(-c2ccc(-c3ccc(F)cc3)s2)s1`, the growth was -28.8% (active).

With `CC1(C)CC[C@]2(C(=O)O)CC[C@]3(C)C(=CC[C@@H]4[C@@]5(C)C[C@@H](Cc6cn([C@@H]7O[C@H](CO)[C@@H](O)[C@H](O)[C@H]7O)nn6)[C@H](O)C(C)(C)[C@@H]5CC[C@]43C)[C@@H]2C1`, the growth was 102%.

As to `C=C1C(=O)O[C@H]2[C@H]1CC/C(COC(=O)NCCCCCCCCNC(=O)OC/C1=C/CC[C@@]3(C)O[C@H]3[C@H]3OC(=O)C(=C)[C@@H]3CC1)=C\CC[C@@]1(C)O[C@@H]21`, the growth was -79.6% (active).

In the case of `COc1cc2c(/C=C3\C(=O)Nc4ccccc43)c(C(=O)O)[nH]c2cc1C`, the growth is 59.1%.

Consider `CC(/C=C1\SC(=S)N(CC(=O)NC(Cc2c[nH]c3ccccc23)C(=O)O)C1=O)=C\c1ccccc1` (stereo not given), for which the growth is 102%.

As for `NNC(=S)N/N=C/c1ccccn1`, the growth was 40.3%.

Take `COc1ccc(C(c2cc(OC)c(OC)c(OC)c2)N2CCN(Cc3ccccc3)CC2)cc1` (stereo not given): the growth was 84.7%.

`O=c1ccc2nc(C(F)(F)F)nn(-c3ccccc3)c-2c1`: the growth was 102%.

Turning to `CC1(C)CCC(S(=O)(=O)c2ccc3c(c2)/C(=N\O)c2cc(S(=O)(=O)N4CCN(c5ccc(F)cc5O)CC4)ccc2-3)CC1`, the growth is -69.3% (active).

Regarding `CCOC(=O)c1c(C)nn(CC(O)c2ccccc2)c1NC(=O)Nc1cccc(F)c1` (stereo not given), the growth was 84.8%.

Turning to `CCOc1ccc(NC(=O)c2cc(OC)c(OC)c(OC)c2)cc1`, the growth is 94%.

For `O=C(/C=C/C12c3ccccc3C(c3ccccc31)C1C(=O)NC(=O)C12)c1ccccn1` (stereo not given), the growth is 21%.

As to `COc1ccc2cc(-c3cnc4nonc4n3)ccc2c1`, the growth is 76%.

Turning to `O=C1c2cccnc2C(=O)c2c1c(C(=O)OCCCN1CCCCC1)c1ccccn21`, the growth was -19.2% (active).

For `Cc1ccc(C)c(-n2c(-c3ccc(Br)cc3)csc2=NC(=O)c2ccccc2F)c1`, the growth was 112%.

For `CCN(CC)CCOc1nc2c3ccc(Cl)cc3nn2c2ccccc12`, the growth was 34%.

Take `CCc1cccc(Sc2cc(C(=O)N3Cc4ccc(OCCN(C)C)cc4C3)ccc2O)c1`: the growth is 110%.

Turning to `O=C1/C(=C/c2ccccc2[N+](=O)[O-])COc2ccc(O)cc21`, the growth was -19% (active).

As to `CCOC(=O)c1ccc2c(c1)c1c(C)c3ccncc3c(C)c1n2C`, the growth is -11% (active).

As to `Clc1ccc(-c2nc(-c3c[nH]c4ncccc34)cs2)cc1`, the growth was 73.7% [100 µM].

On to `Fc1ccc(COc2ccc(Nc3ncnc4sc5c(c34)CCCC5)cc2)cc1`, for which the growth was 112%.

For the compound `O=C(O)CCCn1c(SCc2c(Cl)cccc2Cl)nc2ccsc2c1=O`, the growth was 50.7%.

`Cc1c2ccccc2nc2c1ccc1cccnc12`: the growth was 83.5%.

As to `O=C(N/N=C/c1ccc(Cl)cc1Cl)c1ccc2nc(-c3ccc(Cl)cc3)[nH]c2c1`, the growth is 23.7%.

On to `CCN1C(=O)N(CC)C2C1NN=c1s/c(=C\c3cc4ccccc4[nH]3)c(=O)n12` (stereo not given), for which the growth was 33.9%.

`Cn1cc(-c2csc(-c3cn(C(=O)OC(C)(C)C)c4ccccc34)n2)c2ccnc(Cl)c21`: the growth was 51.3%.

In the case of `COc1cc(C(=O)/C=C/c2ccc(N3CCN(C)CC3)cc2)cc(OC)c1OC`, the growth was 96.5%.

For `CC1(C)CC[C@]2(C(=O)N3CCOCC3)CC[C@]3(C)C(=CC[C@@H]4[C@@]5(C)C/C(=C/c6ccncc6)C(=O)C(C)(C)[C@@H]5CC[C@]43C)[C@@H]2C1`, the growth is 30.3%.

With `CN1C(=O)N(C)C2C1NC(=S)N2/N=C/C=C/c1ccccc1[N+](=O)[O-]` (stereo not given), the growth was 74.9%.

On to `COC(=O)c1ccc2c(c1)c1c(C)c3ccncc3c(C)c1n2C`, for which the growth is 44.9%.

As to `COc1ccc(/C=C/C(=O)c2cc3c(N)c(C(=O)Nc4ccc(OC)cc4)sc3nc2C)cc1`, the growth is 42.9%.

For the compound `Oc1c(Cl)cc(Cl)c2ccc(Cn3cc(-c4cccc(C(F)(F)F)c4)nn3)nc12`, the growth was 94.5%.
